This assay is described as follows: qHTS for identification of novel therapeutic agents for treatment of microphthalmiaassociated transcription factor (MiT) renal cell carcinoma (RCC) (AID 1963991). Particulars: CellTiter-Glo, 48 h; for Potency: active = Z-AUC below -0.8 in all three lines; for z-score: stronger effect = lower value. From the text:
PI: Marston Linehan Ph.D.
Urologic Oncology Branch, Center for Cancer Research (CCR)
National Cancer Institute (NCI), National Institute of Health (NIH), Bethesda, Maryland
MiT-Renal Cell Carcinoma (RCC) is characterized by genomic translocations involving microphthalmia-associated transcription factor (MiT) family members TFE3, TFEB, or MITF. MiT-RCC represents a specific subtype of sporadic RCC that is predominantly seen in young patients and can present with heterogeneous histological features making diagnosis challenging. Moreover, the disease biology of this aggressive cancer is poorly understood and there is no accepted standard of care therapy for patients with advanced disease. Tumor-derived cell lines have been established from human TFE3-RCC providing useful models for preclinical studies. TFE3-RCC tumor derived cell lines and their tissues of origin were characterized by IHC and gene expression analyses. An unbiased high-throughput drug screen was performed to identify novel therapeutic agents for treatment of MiT-RCC. Potential therapeutic candidates were validated in in vitro and in vivo preclinical studies. Mechanistic assays were conducted to confirm the on-target effects of drugs. The results of a high-throughput small molecule drug screen utilizing three TFE3-RCC tumor-derived cell lines identified five classes of agents with potential pharmacological efficacy, including inhibitors of phosphoinositide-3-kinase (PI3K) and mechanistic target of rapamycin (mTOR), and several additional agents, including the transcription inhibitor Mithramycin A. Upregulation of the cell surface marker GPNMB, a specific MiT transcriptional target, was confirmed in TFE3-RCC and evaluated as a therapeutic target using the GPNMB-targeted antibody-drug conjugate CDX-011. […] The results of the high-throughput drug screen and validation studies in TFE3-RCC tumor-derived cell lines have provided in vitro and in vivo preclinical data supporting the efficacy of the PI3K/mTOR inhibitor.
SEQUENCE No. (e.g., 1, 2, 3, etc.); […] (e.g., Cells, Incubation, Reagent, etc.); VALUE; DESCRIPTION.
1; Cells; 3 uL; white, solid-bottom Grenier assay plate.
2; Compounds; 23 nL; Kalypsis pin-tool (Wako USA).
3; Incubation; 48 hr; 37 C, 5% CO2, 95% humidity.
4; Reagent; 3 uL; CellTiter-Glo reagent (Promega).
5; Incubation; 15 min; room temperature.
6; Detection; Luminescence; ViewLux plate reader (PerkinElmer).
NOTES (numbers refer to Sequence numbers above)
1. Quantitative high-throughput screening (qHTS) of 1912 pharmacologically defined small molecule compounds was conducted on three TFE3-fusion cell lines bearing three different fusion partners (UOK109, UOK124, UOK145). Briefly, 500 cells in complete growth media were plated into white, solid-bottom, 1536-well tissue culture treated plates (Grenier Cat. 789173-F) using a Multidrop Combi cassette dispenser.
2. Twenty-three nanoliter of 1912 pharmacologically defined small molecule compounds of the NCATS Mechanism Interrogation PlatE (MIPE) version 4.0 were added to each assay plate using a Pintool Dispenser (Wako) equipped with 1536 pin head.
3. Plates were covered with stainless steel gasketed lids and incubated for 48 hours at standard cell culture conditions.
4. Viability was assessed by adding 3uL of CellTiter-Glo detection reagent (Promega).
5. Plates were covered with gasket lids and incubated for 15 minutes at room temperature.
6. Luminescence was measured on a ViewLux plate reader (PerkinElmer). Post-screen data processing used DMSO controls as 100% viability and empty wells as 0% viability and dose response curve fitting was done for all 11 concentrations for each compound.

Where [1] appears, read: TFE3-RCC UOK109 viability, measured here: UOK109 Z-AUC.
[2] abbreviates: TFE3-RCC viability, measured here: UOK124 Z-AUC.
Where [3] appears, read: TFE3-RCC viability, measured here: UOK145 Z-AUC.

Molecules are shown by their SMILES. Results filed as inconclusive are left out. Activity calls are given as the source filed them. Starred links: 1 amine or outer side, 2 acyl side, 3 side chain; linkers in the order of their positions; H or OH if unused. Positions of bridges follow the written chain, without caps; N, C: chain ends. Non-standard residues stand in square brackets, D forms with d. Residues, ends and D or L forms follow the SMILES beside them. Chains are numbered I, II in the order given. Actinocin(9to1) = Cc1c2oc3c(C)ccc(C(=O)[*:1])c3nc-2c(C(=O)[*:2])c(N)c1=O; NMeV = CN[CH](C(=O)O)C(C)C; Sar = CNCC(=O)O
Potency is the fitted concentration of half-maximal effect.

Take `COc1ccc(Nc2cc(-c3cnc(N)nc3)nc(N3CCOCC3)n2)cn1`: the Potency (TFE3-RCC UOK109 viability) is 526 nM (active). The z-score under setting [1] was -1.16, the z-score under setting [2] is -2.53 and the z-score under setting [3] is -2.08.

As for `CC(=O)[C@]1(O)Cc2c(O)c3c(c(O)c2[C@@H](O[C@H]2C[C@H](N)[C@@H](O)[C@H](C)O2)C1)C(=O)c1ccccc1C3=O`, the Potency (TFE3-RCC UOK109 viability) is 332 nM (active). For the same compound, the z-score runs as follows: under setting [1], -1.95; under setting [2], -1.91; under setting [3], -1.45.

On to `COC[C@H](NC(=O)c1cnc(C)s1)C(=O)N[C@@H](COC)C(=O)N[C@@H](Cc1ccccc1)C(=O)[C@@]1(C)CO1`, for which the Potency (TFE3-RCC UOK109 viability) was 3720 nM (active). Moreover, the z-score by setting is: under setting [1], -1.27; under setting [2], -0.856; under setting [3], -2.57.

Consider `CC(=O)O[C@H]1C[C@@H]2CC[C@H]3[C@H]4C[C@H]([N+]5(C)CCCCC5)[C@@H](OC(C)=O)[C@@]4(C)CC[C@@H]3[C@@]2(C)C[C@H]1N1CCCCC1`, for which the z-score by setting is: under setting [1], 0.765; under setting [2], 0.686; under setting [3], -3.76.

`N#CC(=C(O)c1ccc(Cl)cc1Cl)c1nc2cc(Cl)ccc2c(=O)[nH]1`: the z-score runs as follows: under setting [1], 0.465; under setting [2], 1.29; under setting [3], 0.266.

For `Cc1cn([C@@H]2O[C@H](CO)[C@@H](O)[C@H]2F)c(=O)[nH]c1=O`, the z-score by setting is: under setting [1], 0.17; under setting [2], 0.993; under setting [3], 0.494.

Take `CCCc1nc(C(C)(C)O)c(C(=O)O)n1Cc1ccc(-c2ccccc2-c2nn[nH]n2)cc1`: the z-score amounted to 1.09 under setting [1], 0.526 under setting [2] and 0.646 under setting [3].

Regarding `CN1[C@H]2CC(OC(=O)[C@@H](CO)c3ccccc3)C[C@H]1[C@H]1O[C@H]12` (some centres not stated), the z-score came out at 0.573 under setting [1], 0.895 under setting [2] and 0.977 under setting [3].

Regarding `CCCCCCCN(CC)CCCC(O)c1ccc(NS(C)(=O)=O)cc1` (configuration not stated), the z-score is, setting by setting: under setting [1], 0.349; under setting [2], -0.246; under setting [3], 0.649.

As for `CC(=O)OCC(=O)[C@@]12N=C(C)O[C@H]1C[C@H]1[C@@H]3CCC4=CC(=O)C=C[C@]4(C)[C@@H]3[C@@H](O)C[C@@]12C`, the z-score turned out to be 0.415 under setting [1], 0.48 under setting [2] and 2.44 under setting [3].

For the compound `Cc1c2oc3c(C)ccc(C(=O)NC4C(=O)NC(C(C)C)C(=O)N5CCCC5C(=O)N(C)CC(=O)N(C)C(C(C)C)C(=O)OC4C)c3nc-2c(C(=O)NC2C(=O)NC(C(C)C)C(=O)N3CCCC3C(=O)N(C)CC(=O)N(C)C(C(C)C)C(=O)OC2C)c(N)c1=O` (configuration not stated) (I: TVP[Sar][NMeV] / II: TVP[Sar][NMeV]; ester I:1-I:C, II:1-II:C; linker I:N-II:N via Actinocin(9to1); configuration not given here), the z-score under setting [1] is -4.2, the z-score under setting [2] is -4.25 and the z-score under setting [3] was -3.66.

On to `Nc1ccn(C2CO[C@H](CO)O2)c(=O)n1` (some centres not stated), for which the z-score under setting [1] stood at 1.41, the z-score under setting [2] was 1.05 and the z-score under setting [3] is 1.04.

Consider `C[C@]12C=CC(=O)N[C@@H]1CC[C@H]1[C@H]3CC[C@@H](C(=O)Nc4cc(C(F)(F)F)ccc4C(F)(F)F)[C@@]3(C)CC[C@@H]12`, for which the z-score runs as follows: under setting [1], 0.94; under setting [2], 0.86; under setting [3], 0.116.

The values above are taken from PubChem BioAssay (NCATS).
